# According to the supplement of paper PMC10849652:
# About 8,800 targets were measured; listed, in parts, are those with a hit and a random draw of the rest. About 0.5% of all pairs of compound and target were hits. A number with no mark means an inactive call.
# Columns and labels:
# Assay in all cases: log2 fold change, soluble protein after heating vs DMSO (PISA); higher = thermal stabilisation; K562 lysate, 10 uM; active = over 0.2 and 3.5 SD of the protein, either way, in both replicates (recomputed)
# vemurafenib = compound: CCCS(=O)(=O)Nc1ccc(F)c(C(=O)c2c[nH]c3ncc(-c4ccc(Cl)cc4)cc23)c1F [vemurafenib]
# Procedure, shortened: (§1)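 Thermal stability, expressed as log-two fold change relative to solvent controls, is given from duplicates. Crude K562 extract in PBS pH 7.4 with 1 mM MgCl2, at 1 mg/mL protein, was treated with 10 μM compound for 30 min and heated in aliquots for 3 min across 48°C-58°C. After pooling, adjustment to 0.5% NP-40 at 4°C and centrifugation at 21,000xg for 90 min, supernatant protein was measured by TMTpro 16plex LC-MS/MS with channel sums equalised.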
# [1] = compound: CCCS(=O)(=O)Nc1ccc(F)c(C(=O)c2c[nH]c3ncc(Cl)cc23)c1F
# Procedure, shortened: as §1
# barasertib = compound: CCN(CCCOc1ccc2c(Nc3cc(CC(=O)Nc4cccc(F)c4)[nH]n3)ncnc2c1)CCOP(=O)(O)O [barasertib]
# Procedure, shortened: as §1
# [2] = compound: CC[C@@H]1C(=O)N(C)c2cnc(Nc3ccc(C(=O)NC4CCN(C)CC4)cc3OC)nc2N1C1CCCC1
# Procedure, shortened: as §1
# volasertib = compound: CC[C@@H]1C(=O)N(C)c2cnc(Nc3ccc(C(=O)N[C@H]4CC[C@H](N5CCN(CC6CC6)CC5)CC4)cc3OC)nc2N1C(C)C [volasertib]
# Procedure, shortened: as §1
# [3] = compound: CCn1c(C(=O)N(C2CC2)C2CC2)cc2c3c(ncn3C)c(Nc3cc(C)n(C)n3)nc21
# Procedure, shortened: as §1
# [4] = compound: CCn1cc(-c2ccnc3[nH]c(-c4cccc(CN(C)C)c4)cc23)c(-c2ccc(NC(=O)N(C)C)cc2)n1
# Procedure, shortened: as §1
# [5] = compound: CN1CCC(CNc2ccc3ncc(-c4cccc(OC(F)(F)F)c4)n3n2)CC1
# Procedure, shortened: as §1
# saracatinib = compound: CN1CCN(CCOc2cc(OC3CCOCC3)c3c(Nc4c(Cl)ccc5c4OCO5)ncnc3c2)CC1 [saracatinib]
# Procedure, shortened: as §1
# sotrastaurin = compound: CN1CCN(c2nc(C3=C(c4c[nH]c5ccccc45)C(=O)NC3=O)c3ccccc3n2)CC1 [sotrastaurin]
# Procedure, shortened: as §1
# Sequence of UniProt Q9UP83 (Q9UP83 whole entry, looked up): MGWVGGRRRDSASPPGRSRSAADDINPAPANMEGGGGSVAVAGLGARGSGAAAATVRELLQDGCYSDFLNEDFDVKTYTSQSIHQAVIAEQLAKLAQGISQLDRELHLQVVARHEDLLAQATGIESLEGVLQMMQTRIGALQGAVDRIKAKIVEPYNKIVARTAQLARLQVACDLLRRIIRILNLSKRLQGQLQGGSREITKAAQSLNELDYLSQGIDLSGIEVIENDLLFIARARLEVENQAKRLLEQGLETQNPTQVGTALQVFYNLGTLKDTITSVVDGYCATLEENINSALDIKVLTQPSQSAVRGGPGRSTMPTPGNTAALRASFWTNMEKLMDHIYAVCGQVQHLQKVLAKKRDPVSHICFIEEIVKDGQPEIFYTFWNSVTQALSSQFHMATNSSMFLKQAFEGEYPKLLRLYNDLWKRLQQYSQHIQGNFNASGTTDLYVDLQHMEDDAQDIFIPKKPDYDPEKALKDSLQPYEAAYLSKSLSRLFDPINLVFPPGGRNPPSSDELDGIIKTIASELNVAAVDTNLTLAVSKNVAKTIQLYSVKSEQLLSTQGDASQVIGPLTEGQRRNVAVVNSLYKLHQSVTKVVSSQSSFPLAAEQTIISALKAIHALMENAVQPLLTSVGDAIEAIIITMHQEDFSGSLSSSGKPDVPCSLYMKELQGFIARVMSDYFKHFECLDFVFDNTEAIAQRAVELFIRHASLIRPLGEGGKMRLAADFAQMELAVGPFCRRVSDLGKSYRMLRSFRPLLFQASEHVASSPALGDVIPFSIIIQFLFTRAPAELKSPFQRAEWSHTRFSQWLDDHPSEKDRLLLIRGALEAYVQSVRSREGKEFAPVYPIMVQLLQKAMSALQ
# Sequence of UniProt O60610 (O60610 whole entry, looked up): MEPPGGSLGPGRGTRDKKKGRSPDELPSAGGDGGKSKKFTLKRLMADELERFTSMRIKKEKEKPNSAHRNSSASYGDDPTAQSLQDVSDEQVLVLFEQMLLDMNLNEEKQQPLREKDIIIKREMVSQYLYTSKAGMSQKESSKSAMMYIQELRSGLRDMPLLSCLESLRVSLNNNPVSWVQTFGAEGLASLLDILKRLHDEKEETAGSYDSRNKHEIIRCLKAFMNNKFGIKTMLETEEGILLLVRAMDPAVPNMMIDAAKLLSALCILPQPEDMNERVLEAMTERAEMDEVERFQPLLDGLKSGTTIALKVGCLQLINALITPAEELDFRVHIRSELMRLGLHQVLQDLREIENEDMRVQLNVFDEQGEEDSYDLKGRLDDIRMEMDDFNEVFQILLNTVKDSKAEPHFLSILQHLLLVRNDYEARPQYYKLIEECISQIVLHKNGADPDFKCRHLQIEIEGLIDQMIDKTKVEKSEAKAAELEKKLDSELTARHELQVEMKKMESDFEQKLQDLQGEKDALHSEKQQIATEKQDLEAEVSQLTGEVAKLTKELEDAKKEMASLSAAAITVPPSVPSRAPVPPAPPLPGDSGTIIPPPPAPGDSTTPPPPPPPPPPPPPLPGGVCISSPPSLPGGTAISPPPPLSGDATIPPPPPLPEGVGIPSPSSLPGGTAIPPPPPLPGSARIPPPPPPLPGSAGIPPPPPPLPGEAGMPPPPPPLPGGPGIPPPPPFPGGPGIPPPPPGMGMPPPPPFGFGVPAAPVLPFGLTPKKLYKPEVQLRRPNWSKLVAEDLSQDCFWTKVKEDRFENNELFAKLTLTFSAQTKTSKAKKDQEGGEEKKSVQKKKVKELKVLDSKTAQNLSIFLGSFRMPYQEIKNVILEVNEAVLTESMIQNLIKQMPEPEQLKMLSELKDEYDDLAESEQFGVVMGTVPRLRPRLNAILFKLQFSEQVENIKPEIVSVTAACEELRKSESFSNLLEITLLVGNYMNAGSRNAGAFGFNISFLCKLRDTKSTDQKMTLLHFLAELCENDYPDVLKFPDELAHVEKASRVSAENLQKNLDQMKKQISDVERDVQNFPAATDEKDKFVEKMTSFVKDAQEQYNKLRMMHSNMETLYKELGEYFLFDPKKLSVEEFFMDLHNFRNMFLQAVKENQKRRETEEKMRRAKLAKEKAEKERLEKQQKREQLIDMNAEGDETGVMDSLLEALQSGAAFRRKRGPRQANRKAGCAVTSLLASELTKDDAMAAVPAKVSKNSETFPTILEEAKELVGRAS
# Sequence of UniProt Q7Z460 (Q7Z460 whole entry, looked up): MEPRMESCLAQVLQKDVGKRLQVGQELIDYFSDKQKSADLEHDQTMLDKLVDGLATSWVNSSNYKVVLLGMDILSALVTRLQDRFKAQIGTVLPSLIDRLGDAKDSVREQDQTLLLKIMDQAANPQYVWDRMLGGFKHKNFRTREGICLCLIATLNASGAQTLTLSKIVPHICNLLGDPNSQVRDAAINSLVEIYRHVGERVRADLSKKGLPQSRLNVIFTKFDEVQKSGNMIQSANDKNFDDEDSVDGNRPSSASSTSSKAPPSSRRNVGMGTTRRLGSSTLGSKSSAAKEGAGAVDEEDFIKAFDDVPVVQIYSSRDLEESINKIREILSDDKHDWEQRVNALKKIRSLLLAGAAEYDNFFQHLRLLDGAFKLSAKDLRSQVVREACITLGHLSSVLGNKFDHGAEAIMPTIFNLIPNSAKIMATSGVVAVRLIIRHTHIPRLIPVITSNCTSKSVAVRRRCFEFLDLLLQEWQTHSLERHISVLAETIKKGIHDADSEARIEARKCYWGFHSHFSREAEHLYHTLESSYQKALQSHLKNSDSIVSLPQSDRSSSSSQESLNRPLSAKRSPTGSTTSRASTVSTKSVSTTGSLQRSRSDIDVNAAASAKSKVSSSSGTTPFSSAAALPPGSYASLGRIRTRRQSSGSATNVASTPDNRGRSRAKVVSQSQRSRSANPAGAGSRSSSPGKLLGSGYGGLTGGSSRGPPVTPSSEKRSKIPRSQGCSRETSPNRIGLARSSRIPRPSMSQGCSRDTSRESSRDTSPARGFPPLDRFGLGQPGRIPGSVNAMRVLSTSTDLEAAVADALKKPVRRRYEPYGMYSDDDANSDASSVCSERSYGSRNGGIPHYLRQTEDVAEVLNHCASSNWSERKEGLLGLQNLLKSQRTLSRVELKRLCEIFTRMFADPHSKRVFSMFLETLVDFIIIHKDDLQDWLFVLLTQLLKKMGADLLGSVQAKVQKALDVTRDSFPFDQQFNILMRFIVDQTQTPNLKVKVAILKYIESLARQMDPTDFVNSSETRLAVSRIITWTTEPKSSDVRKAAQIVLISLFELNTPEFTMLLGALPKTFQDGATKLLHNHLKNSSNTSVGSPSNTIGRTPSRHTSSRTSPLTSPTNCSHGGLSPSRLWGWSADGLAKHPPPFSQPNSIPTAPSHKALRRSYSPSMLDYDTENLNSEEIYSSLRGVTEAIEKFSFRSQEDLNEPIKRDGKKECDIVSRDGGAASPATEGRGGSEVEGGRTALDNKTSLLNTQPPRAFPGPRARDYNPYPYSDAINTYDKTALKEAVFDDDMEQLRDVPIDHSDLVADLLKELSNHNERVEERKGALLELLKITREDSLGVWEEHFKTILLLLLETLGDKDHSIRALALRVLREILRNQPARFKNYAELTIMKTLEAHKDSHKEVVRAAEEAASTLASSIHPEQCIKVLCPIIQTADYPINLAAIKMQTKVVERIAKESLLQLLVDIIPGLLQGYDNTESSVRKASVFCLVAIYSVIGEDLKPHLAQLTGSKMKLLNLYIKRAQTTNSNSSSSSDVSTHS
# Sequence of UniProt Q1MSJ5 (Q1MSJ5 whole entry, looked up): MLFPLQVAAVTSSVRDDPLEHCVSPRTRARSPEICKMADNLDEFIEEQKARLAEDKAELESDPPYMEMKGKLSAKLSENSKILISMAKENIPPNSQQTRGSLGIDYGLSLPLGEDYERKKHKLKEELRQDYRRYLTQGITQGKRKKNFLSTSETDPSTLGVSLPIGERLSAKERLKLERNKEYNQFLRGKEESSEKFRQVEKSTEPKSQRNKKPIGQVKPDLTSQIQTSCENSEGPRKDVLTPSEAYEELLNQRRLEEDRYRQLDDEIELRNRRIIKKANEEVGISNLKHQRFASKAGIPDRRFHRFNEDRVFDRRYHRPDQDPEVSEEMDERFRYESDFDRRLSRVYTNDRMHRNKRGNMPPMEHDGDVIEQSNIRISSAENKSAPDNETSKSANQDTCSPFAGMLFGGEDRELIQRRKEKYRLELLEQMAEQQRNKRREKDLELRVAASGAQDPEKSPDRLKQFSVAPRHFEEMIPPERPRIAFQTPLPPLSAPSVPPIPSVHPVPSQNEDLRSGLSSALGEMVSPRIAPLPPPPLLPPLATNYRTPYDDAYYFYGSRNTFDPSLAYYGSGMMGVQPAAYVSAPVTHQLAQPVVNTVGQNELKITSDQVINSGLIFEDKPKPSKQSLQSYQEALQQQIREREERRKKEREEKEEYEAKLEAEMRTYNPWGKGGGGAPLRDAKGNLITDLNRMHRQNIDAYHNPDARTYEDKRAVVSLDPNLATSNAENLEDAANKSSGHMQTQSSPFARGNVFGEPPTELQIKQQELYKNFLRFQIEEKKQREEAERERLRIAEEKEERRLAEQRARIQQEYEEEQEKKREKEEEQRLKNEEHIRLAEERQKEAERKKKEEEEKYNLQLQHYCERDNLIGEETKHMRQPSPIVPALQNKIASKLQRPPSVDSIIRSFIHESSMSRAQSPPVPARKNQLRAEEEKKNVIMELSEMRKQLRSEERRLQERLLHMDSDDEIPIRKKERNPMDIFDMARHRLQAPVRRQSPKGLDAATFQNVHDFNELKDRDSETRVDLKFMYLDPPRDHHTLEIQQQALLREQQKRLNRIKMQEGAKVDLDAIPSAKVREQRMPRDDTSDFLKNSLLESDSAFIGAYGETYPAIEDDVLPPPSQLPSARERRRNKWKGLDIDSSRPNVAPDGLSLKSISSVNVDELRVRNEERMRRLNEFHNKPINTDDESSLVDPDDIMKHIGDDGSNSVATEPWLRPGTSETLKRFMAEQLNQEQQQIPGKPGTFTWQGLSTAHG
# Sequence of UniProt Q9H5X1 (Q9H5X1 whole entry, looked up): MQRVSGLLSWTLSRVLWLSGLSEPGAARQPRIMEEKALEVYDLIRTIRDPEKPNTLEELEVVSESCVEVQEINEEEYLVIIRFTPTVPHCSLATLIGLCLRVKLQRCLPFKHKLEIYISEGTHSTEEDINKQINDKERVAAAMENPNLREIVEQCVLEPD
Target,log2 fold change (vemurafenib),log2 fold change [1],log2 fold change (barasertib),log2 fold change [2],log2 fold change (volasertib),log2 fold change [3],log2 fold change [4],log2 fold change [5],log2 fold change (saracatinib),log2 fold change (sotrastaurin)
CLASP2 isoform 3 (UniProt O75122),0.054,-0.002,0.02,0.015,-0.006,0.013,-0.162,0.093,0.011,0.01
DDX20 (UniProt Q9UHI6),-0.058,0.018,0.011,-0.087,-0.061,0.036,-0.037,-0.094,0.036,0.004
DNAJC5 (UniProt Q9H3Z4),0.001,-0.02,0.008,-0.031,0.012,0.015,-0.476 (active),0.243,0.01,0.041
COG5 isoform 2 (UniProt Q9UP83),0.001,0.06,-0.116,-0.056,-0.084,-0.007,-0.02,0.01,0.057,0.08
DGCR8 (UniProt Q8WYQ5),-0.022,0.031,0.062,-0.046,-0.021,0.015,-0.052,0.066,0.042,0.04
DIAPH1 (UniProt O60610),-0.002,-0.007,0.006,-0.001,-0.002,0.009,0.091,-0.042,-0.006,-0.001
CKAP5 (UniProt Q14008),-0.023,-0.013,0.003,-0.002,-0.021,0.022,-0.016,-0.033,0.005,0.025
CUEDC2 (UniProt Q9H467),0.06,0.001,0.026,0.038,0.027,-0.084,0.694 (active),-0.07,0.002,0
DDX39A (UniProt O00148),0.021,0.021,0.047,-0.049,-0.071,-0.028,-0.041,-0.027,-0.032,-0.002
CSPP1 (UniProt Q1MSJ5),0.03,-0.505 (active),0.026,0.057,0.125,0.05,0.029,-0.006,-0.049,-0.046
CINP isoform 3 (UniProt Q9BW66),-0.071,0.01,0.052,0.098,-0.05,-0.033,-0.331,0.189,0.047,0.014
CMSS1 (UniProt Q9BQ75),-0.011,0.005,0.023,-0.007,-0.011,0,0.212,-0.086,0.007,-0.003
DHRS11 (UniProt Q6UWP2),0.015,0.007,0,-0.019,-0.026,0.023,-0.03,0.025,0.013,0.004
CLASP1 (UniProt Q7Z460),0.025,0.013,0.048,-0.03,-0.018,0.039,-0.043,0.042,0.028,-0.022
CTNNBL1 (UniProt Q8WYA6),0.004,0.016,0.005,-0.042,-0.041,-0.16,-0.013,-0.091,0.023,0.015
CHEK2 (UniProt O96017),-0.059,0.042,0.087,-0.06,-0.044,0.051,0.08,-0.057,-0.036,0
COG3 (UniProt Q96JB2),0.004,0.012,0.041,-0.056,-0.071,0.042,-0.038,0.012,0.046,0.008
DHRS3 (UniProt O75911),0.082,0.012,-0.01,-0.03,0.033,-0.041,-0.061,0.034,0.029,0.013
CLIC2 (UniProt O15247),-0.004,0.007,-0.039,-0.014,-0.011,-0.006,-0.064,-0.005,0.015,0
DFFB (UniProt O76075),0.022,0.044,-0.064,0.037,-0.012,0.1,-0.024,0.061,0.042,0.06
COPZ1 isoform 4 (UniProt P61923),-0.054,-0.004,0.111,0.022,0.019,0.004,-0.015,-0.187,0.018,0.01
CNDP2 (UniProt Q96KP4),0.01,0.023,-0.01,0.11,0.041,-0.032,-0.343 (active),0.278 (active),0.01,0.013
CRABP2 (UniProt P29373),0.128,0.007,0.528,-0.139,0.026,-0.005,0.089,-0.003,0.092,0.001
DENND4A isoform 2 (UniProt Q7Z401),-0.024,0.024,0.029,0.011,-0.069,0.004,-0.132,0.099,0.059,0.025
CIAO2A (UniProt Q9H5X1),-0.028,-0.032,0.094,-0.042,-0.007,0.026,0.233,-0.203,0.033,0.034
CLUH (UniProt O75153),-0.03,0.014,0.024,0.012,-0.02,-0.009,-0.024,0.117,0.011,0.01
DOCK7 (UniProt Q96N67),0.045,0.021,0.027,-0.057,-0.01,0,-0.068,-0.041,-0.028,0.02
CYCS (UniProt P99999),-0.011,-0.001,-0.01,0.061,0.041,0.018,-0.025,0.052,0.008,-0.017
CSNK2B (UniProt P67870),-0.042,0.03,-0.032,-0.007,-0.038,0.015,0.01,0.124,-0.066,-0.029
